Reference: PubChem BioAssay
The source made the active and inactive calls.

Legend:
[1] = small molecules captured by biotinylated probe aFSTL3 – biochemical, small-molecule microarray, fluorescence 635/667, stem cell growth factor project, primary screen (AID 1064); conditions: higher = more signal;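 note: measures binding of the biotinylated anti-FSTL3 antibody to printed compounds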
[2] = binders from COS7 lysate, DM2A8 probe, primary screen, torsin A project, cell lysate, small-molecule microarray, fluorescence 635/667 (AID 1065); conditions: higher = more signal, COS7 lysate expressing mutant human TOR1A
[3] = small molecules captured by biotinylated probe aFGF2 – biochemical, small-molecule microarray, fluorescence 635/667, stem cell growth factor project, primary screen (AID 1067); conditions: higher = more signal;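 note: measures binding of biotinylated aFGF2 protein to printed compounds on slides; z-score merges feature fluorescence and signal-to-noise across triplicate slides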
[4] = small molecules captured by biotinylated probe aFGF10 – biochemical, small-molecule microarray, fluorescence 635/667, stem cell growth factor project, primary screen (AID 1071); conditions: higher = more signal;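 note: score merges 667 nm spot intensity and signal to noise from triplicate slides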
[5] = molecular target: Neurogenic locus notch homolog protein 2 (Homo sapiens) (UniProt Q04721); experiment: small molecules binding Notch2 protein – biochemical, small-molecule microarray, 635 nm fluorescence, stem cell growth factors, primary screen (AID 1073); conditions: higher = more signal
[6] = molecular target: Pro-neuregulin-1, membrane-bound isoform (Homo sapiens) (UniProt Q02297); experiment: small molecules binding neuregulin-1 protein – biochemical, small-molecule microarray, fluorescence 635/667, psychiatric disease protein project, primary screen (AID 1075); conditions: NRG1 binding, 635 nm fluorescence, higher = more signal;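 note: score combines 667 nm spot fluorescence with signal to noise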
[7] = test system: Neuregulin-1 EGF-like domain; experiment: small molecules binding NRG1 EGF domain – biochemical, small-molecule microarray, 635 nm fluorescence, primary screen (AID 1081); conditions: higher = more signal;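 note: binding of the protein to compounds printed on small-molecule microarray slides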
[8] = FRG1 expression reporter modulators in myotubes – cell-based, C2C12 myotubes, firefly/Renilla luciferase, luminescence, FRG1 inhibition for FSHD, primary screen (AID 1084); conditions: FRG1 promoter luciferase, higher = more signal, called active from +8 up or from −8 down
[9] = small molecules captured by biotinylated probe aFST – biochemical, small-molecule microarray, fluorescence 635/667, stem cell growth factor project, primary screen (AID 1086); conditions: higher = more signal;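 note: score merges 667 nm fluorescence with signal-to-noise of each printed compound spot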
[10] = binders of probe aHhip on microarray, primary screen, stem cell growth factor project, biochemical, small-molecule microarray, fluorescence 635/667 (AID 1087); conditions: higher = more signal;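 note: score merges spot fluorescence at 667nm with spot signal to noise ratio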

Neurogenic locus notch homolog protein 2 (Homo sapiens), sequence (Q04721 whole entry, looked up, canonical isoform): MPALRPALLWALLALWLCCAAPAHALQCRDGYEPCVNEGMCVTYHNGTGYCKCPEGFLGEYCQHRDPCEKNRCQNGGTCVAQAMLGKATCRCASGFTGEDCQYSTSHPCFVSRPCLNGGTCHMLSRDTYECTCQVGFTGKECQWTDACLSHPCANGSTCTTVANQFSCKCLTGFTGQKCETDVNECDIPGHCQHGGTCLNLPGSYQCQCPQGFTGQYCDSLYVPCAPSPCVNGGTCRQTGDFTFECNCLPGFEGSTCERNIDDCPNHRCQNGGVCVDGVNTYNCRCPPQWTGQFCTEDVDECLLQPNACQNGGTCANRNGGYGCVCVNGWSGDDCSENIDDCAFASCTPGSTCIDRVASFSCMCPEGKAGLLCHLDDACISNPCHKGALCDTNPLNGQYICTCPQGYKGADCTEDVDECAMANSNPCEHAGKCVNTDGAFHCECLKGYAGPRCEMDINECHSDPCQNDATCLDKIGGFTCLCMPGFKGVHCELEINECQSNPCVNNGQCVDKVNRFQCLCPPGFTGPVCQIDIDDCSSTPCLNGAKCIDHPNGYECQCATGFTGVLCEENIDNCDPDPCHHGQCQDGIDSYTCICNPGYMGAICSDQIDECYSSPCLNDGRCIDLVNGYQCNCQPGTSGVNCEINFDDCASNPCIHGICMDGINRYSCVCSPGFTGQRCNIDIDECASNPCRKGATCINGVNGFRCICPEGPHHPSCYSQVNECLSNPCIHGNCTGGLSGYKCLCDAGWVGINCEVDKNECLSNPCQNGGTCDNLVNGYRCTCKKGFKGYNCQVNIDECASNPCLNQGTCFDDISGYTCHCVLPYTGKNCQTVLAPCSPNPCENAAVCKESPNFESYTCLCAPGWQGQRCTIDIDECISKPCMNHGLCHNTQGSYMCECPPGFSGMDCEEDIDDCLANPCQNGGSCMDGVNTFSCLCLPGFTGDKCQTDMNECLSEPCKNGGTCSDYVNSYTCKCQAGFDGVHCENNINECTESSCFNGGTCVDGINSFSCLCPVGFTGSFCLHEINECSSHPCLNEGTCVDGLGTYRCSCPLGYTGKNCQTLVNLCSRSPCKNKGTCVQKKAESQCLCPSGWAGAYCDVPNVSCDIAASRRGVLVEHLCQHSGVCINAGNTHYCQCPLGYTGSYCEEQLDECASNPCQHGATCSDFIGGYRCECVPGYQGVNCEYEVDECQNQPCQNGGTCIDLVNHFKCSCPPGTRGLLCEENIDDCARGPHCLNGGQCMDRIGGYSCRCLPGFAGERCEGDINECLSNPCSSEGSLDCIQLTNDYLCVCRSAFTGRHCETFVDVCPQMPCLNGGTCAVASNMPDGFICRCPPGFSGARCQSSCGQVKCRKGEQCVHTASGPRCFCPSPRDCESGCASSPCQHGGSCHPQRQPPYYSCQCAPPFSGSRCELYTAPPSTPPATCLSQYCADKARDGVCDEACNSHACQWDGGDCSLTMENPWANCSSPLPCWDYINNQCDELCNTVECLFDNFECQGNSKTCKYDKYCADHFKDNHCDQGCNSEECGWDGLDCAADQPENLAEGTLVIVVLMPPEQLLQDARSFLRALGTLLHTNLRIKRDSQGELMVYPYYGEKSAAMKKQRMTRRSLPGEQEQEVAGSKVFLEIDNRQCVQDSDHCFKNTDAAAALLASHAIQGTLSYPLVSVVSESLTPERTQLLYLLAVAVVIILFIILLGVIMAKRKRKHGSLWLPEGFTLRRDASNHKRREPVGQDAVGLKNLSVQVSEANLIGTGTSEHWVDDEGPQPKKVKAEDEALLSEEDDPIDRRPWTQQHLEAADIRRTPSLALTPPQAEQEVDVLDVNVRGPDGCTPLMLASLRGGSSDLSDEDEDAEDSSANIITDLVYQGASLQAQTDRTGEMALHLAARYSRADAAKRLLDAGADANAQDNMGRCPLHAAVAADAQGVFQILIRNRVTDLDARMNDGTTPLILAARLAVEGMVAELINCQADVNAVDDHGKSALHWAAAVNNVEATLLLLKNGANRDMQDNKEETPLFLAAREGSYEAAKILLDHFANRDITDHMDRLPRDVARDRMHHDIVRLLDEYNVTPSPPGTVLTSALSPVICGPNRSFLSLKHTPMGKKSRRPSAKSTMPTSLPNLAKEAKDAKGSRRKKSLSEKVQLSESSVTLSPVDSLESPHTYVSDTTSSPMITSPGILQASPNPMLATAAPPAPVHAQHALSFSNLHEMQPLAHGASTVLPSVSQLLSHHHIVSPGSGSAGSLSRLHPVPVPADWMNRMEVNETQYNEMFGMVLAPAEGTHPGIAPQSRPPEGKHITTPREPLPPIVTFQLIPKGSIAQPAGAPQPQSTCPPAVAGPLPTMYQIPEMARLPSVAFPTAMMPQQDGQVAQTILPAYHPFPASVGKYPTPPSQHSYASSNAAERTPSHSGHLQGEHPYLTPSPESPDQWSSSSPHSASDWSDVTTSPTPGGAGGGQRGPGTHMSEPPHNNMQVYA
Pro-neuregulin-1, membrane-bound isoform (Homo sapiens), sequence (Q02297 whole entry, looked up, the tested form may be a part, canonical isoform): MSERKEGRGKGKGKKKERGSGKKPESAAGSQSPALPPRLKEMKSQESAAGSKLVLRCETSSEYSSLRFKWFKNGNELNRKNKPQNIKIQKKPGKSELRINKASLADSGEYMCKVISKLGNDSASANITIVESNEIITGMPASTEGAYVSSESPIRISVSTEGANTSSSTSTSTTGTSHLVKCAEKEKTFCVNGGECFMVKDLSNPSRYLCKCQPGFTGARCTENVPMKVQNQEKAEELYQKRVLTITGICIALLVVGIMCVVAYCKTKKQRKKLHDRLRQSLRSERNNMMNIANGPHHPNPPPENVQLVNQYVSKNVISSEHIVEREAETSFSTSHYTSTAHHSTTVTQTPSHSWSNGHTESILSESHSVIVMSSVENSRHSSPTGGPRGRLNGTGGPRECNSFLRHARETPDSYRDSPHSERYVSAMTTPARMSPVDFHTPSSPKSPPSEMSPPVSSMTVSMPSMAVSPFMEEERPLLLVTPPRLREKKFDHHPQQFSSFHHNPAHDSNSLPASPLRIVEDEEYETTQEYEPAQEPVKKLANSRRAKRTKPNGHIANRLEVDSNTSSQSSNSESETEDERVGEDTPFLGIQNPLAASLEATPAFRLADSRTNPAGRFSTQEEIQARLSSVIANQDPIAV

SMILES	composite z-score [1]	composite z-score [2]	composite z-score [3]	composite z-score [4]	composite z-score [5]	composite z-score [6]	composite z-score [7]	z-score [8]	composite z-score [9]	composite z-score [10]
CCOC(=O)C1=C(C(=O)OCC)N(S(=O)(=O)CC[Si](C)(C)C)[C@H](c2ccccc2)CC1	0.208	0.0516	-0.0066	0.2	1.53	-0.0059	0.884	-2.55 (inactive)	0.917	0.0623
CC(C)[C@@H](C(=O)O)n1cc(-c2ccccc2)nn1	0.272	0.692	-0.0894	0.779	0.964	0.648	1.08	0.736 (inactive)	0.874	-0.0645
COCCOC(=O)N1C(=O)[C@@]2(c3cc(C#CC4=CCCCC4)ccc31)[C@H](c1ccccc1OCCO)N1[C@H](c3ccccc3)[C@H](c3ccccc3)OC(=O)[C@H]1[C@@H]2C(N)=O	-0.42	0.599	0	0.525	0.931	-0.253	1.05	-0.89 (inactive)	0.366	-0.217
NCCCC[C@@H]1NC(=O)[C@H]2C[C@@H](C(=O)O)[C@@H](c3cccc(OCCO)c3)N2C1=O	1.34	1.57	0.097	0.856	1.61	2.05	1.4	0.805 (inactive)	2.16	-0.0474
O=C1O[C@H](c2ccccc2)[C@H](c2ccccc2)N2[C@H]1[C@@H](C(=O)N1CCN(c3ncccn3)CC1)[C@]1(C(=O)Nc3ccccc31)[C@H]2c1ccc(O)cc1	0.258	0.918	-0.0718	0.366	0.239	1.23	1.28	1.07 (inactive)	0.3	0.0972
CC(=O)n1cc(C(O)C2C=CC3C(=O)N(c4ccccc4)C(=O)C3N2Nc2ccccc2F)c2ccccc21 (stereo not given)	-0.146	0.25	-0.0757	-0.274	0.021	1.69	1.02	0.625 (inactive)	-0.346	0.0505
CC(C)CNC(=O)[C@@H]1c2ccccc2C(=O)N(C(C)C)[C@H]1c1ccc(CO)cc1	0.172	-0.0466	-0.138	-0.466	-0.811	-0.566	1.41	-0.981 (inactive)	-0.117	-0.261
O=C1c2ccccc2[C@@]2(Cc3ccccc3N(Cc3ccccc3)C2=O)[C@H](c2ccc(CO)cc2)N1Cc1ccccc1	0.55	-0.0642	-0.078	-0.221	-0.476	-0.605	-0.564	0.161 (inactive)	-0.351	-0.0645
CCCC[C@H]1OB(O)C[C@H]2C1=C(COC)C[C@H]1C(=O)C=CC(=O)[C@H]12	-0.54	0.007	-0.0582	0.183	0.861	-0.279	-0.0265	0.254 (inactive)	0.534	0.206
COc1ccc([Si](C)(C)[C@H]2[C@H](CCO)O[C@@]3(C(=O)N(Cc4ccc(N5CCOC5=O)cc4)c4ccccc43)[C@@H]2C)cc1	0.173	0.306	-0.137	0.034	-0.0425	1.11	0.664	-4.39 (inactive)	-0.083	-0.0994
CCOC(=O)C1=CCC(c2cc3ccccc3[nH]2)N(S(=O)(=O)c2ccccc2[N+](=O)[O-])C1 (stereo not given)	-0.191	0.0999	-0.0481	0.465	1.37	1.48	0.957	-2.98 (inactive)	0.361	0.0505
[N-]=[N+]=NCc1ccccc1[C@H]1OC(c2ccc(OCCCO)cc2)=N[C@@]1(Cc1ccccc1)C(=O)N1CCOCC1	-0.212	0.768	0.0232	1.15	1.71	1.39	1.21	-0.868 (inactive)	1.8	-0.166
C=CC[C@]1(C(=O)NCc2ccccc2)COC(c2ccc(OCCCO)cc2)=N1	2.17	2.12	-0.008	-0.588	-0.813	1.09	0.521	0.235 (inactive)	0.946	-0.335
COCCOC(=O)N1C(=O)[C@@]2(c3cc(C#CC4(O)CCCCCC4)ccc31)[C@H](C(=O)N1CCc3cc(OC)c(OC)cc3C1)[C@H]1C(=O)O[C@H](c3ccccc3)[C@H](c3ccccc3)N1[C@@H]2c1ccc(O)cc1	-0.277	2.26	-0.01	0.68	1.51	0.156	1.16	-0.877 (inactive)	0.101	-0.0618
CCN(CC)c1ccc(N2CC=CC34O[C@@H]5C=CCOC(=O)[C@@H]5[C@H]3C(=O)N(CCCO)[C@@H]4C2=O)cc1 (stereo not given in full)	0.515	0.15	-0.062	-0.679	-1.04	0.986	0.391	0.275 (inactive)	-0.504	0.0881
COC(=O)c1c(CC[C@@H](CO)NC(=O)N[C@@H](Cc2ccccc2)Cn2cc(-c3cncn3C)nn2)oc(C(C)=O)c1C(=O)OC	-0.42	0.259	-0.129	0.716	-0.451	1.67	1.29	0.691 (inactive)	0.0625	-0.0401
